Results on 174 sequences are retold here after publication PMC6212790, “How bacterial xenogeneic silencer rok distinguishes foreign from self DNA in its resident genome”.

Whole data set: some 33,000 sequences, median “e-score” near -0.037, cut for the highest 2% near 0.34. The sample as a whole holds a higher share of the highest values than the screen did.

In this assay the target is T1, GST-Rok (full length) (Bacillus subtilis subsp. subtilis str. …, UniProt O34857 1-191).
T1 sequence: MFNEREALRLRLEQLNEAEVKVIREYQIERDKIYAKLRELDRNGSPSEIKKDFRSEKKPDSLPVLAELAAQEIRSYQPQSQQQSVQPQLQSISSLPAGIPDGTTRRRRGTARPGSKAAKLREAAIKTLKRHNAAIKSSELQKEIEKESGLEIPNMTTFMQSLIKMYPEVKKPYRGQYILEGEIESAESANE
Nature of the assay: protein binding microarray; Rok is a gene silencer of Bacillus subtilis; high values mean tight binding. The note with it: protein: recombinant; tags: GST (pTH5325, pDEST15-Magic modified); dsDNA, one strand shown. In short, it runs like this: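 Every oligonucleotide joins a 25-mer constant primer to a 35-mer variable part drawn from a de Bruijn sequence of order 10, so each non-palindromic 8-mer appears at least 32 times and each palindromic 8-mer 16 times. The preference for every 8-mer is reported as a unitless, rank-based enrichment score (E-score). This score spans 0.5 for the most favored 8-mer to −0.5 for the most disfavored.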
As for GTATACAA, the binding signal is 0.308 E-score.
Consider AAAGAAAG, for which the binding signal was 0.132 E-score.
As for ATGTAGTG, the figure is 0.211 E-score; as for AGTACTAC, 0.389 E-score; as for AACTTCGG, -0.044 E-score.
In the case of ATTGGTAG, the binding signal is 0.371 E-score.
With CAGTAACA, the binding signal was found to be 0.0586 E-score.
As for ACCTTAAC, the figure is -0.0118 E-score; as for AATAGGAG, 0.0707 E-score; as for AACTAAAT, 0.362 E-score.
The value for GTTGTATA was 0.348 E-score.
With TAGCTTCA, the binding signal turned out to be 0.13 E-score.
Regarding CTCTAGAC, the binding signal is -0.099 E-score.
As for ACCTACCG, the figure is 0.169 E-score; as for AACTATAG, 0.331 E-score; as for AGTAGCTC, 0.0983 E-score.
The value for AATCTACA was 0.326 E-score; that for ACGGTATA was 0.252 E-score.
As for AGAAGGAC, the figure is -0.175 E-score.
With ACTTACTA, the binding signal came out at 0.306 E-score.
As for ATAGATAT, the figure is 0.374 E-score; as for ACAATGAC, 0.00584 E-score.
For the sequence ATACTATA, the binding signal came to 0.396 E-score.
Turning to GAATTACC, the binding signal is 0.216 E-score.
In the case of AGTGATAG, the binding signal was determined as 0.377 E-score.
As for ACACACCG, the figure is 0.0452 E-score; as for CCTACTAA, -0.00507 E-score.
The value for GGTAAAAC was 0.192 E-score.
As for GAGAGAGA, the figure is -0.124 E-score; as for CACGTATG, 0.0605 E-score; as for AGGTATGC, 0.154 E-score.
In the case of ACCGAGCG, the binding signal was -0.175 E-score.
As for TGCATTAA, the figure is 0.25 E-score.
GGGAAATA: the binding signal was found to be 0.127 E-score.
The value for AATACTAG was 0.341 E-score; that for ATTGTACA was 0.369 E-score; that for CTTTCTTC was -0.0764 E-score.
The value for CAATAATG was 0.0655 E-score.
Turning to ACAGATAT, the binding signal was determined as 0.153 E-score.
The value for GTCCTGTA was -0.0798 E-score; that for TGCTTGAA was -0.0266 E-score; that for GAGGCATC was -0.172 E-score.
As for AGTGATAC, the figure is 0.231 E-score; as for ATATACCC, 0.188 E-score; as for CTCGAGCA, -0.112 E-score.
For GAATTCTA, the binding signal was 0.357 E-score.
As for AAAGCCGG, the figure is -0.147 E-score.
The value for AAGTTACA was 0.18 E-score; that for GCGTACTA was 0.082 E-score.
As for AACCTCGC, the figure is -0.106 E-score; as for ATATTAAT, 0.345 E-score.
As for CCGACCAA, the binding signal was -0.12 E-score.
As for CCTAACAG, the figure is 0.0291 E-score.
As for CCGCGTCG, the figure is 0.0351 E-score; as for AGTATCTA, 0.343 E-score.
The value for TATCAATA was 0.343 E-score.
With TAAAGCCA, the binding signal turned out to be -0.0305 E-score.
As for CCTCTCTA, the figure is -0.198 E-score; as for GTACTTAA, 0.275 E-score.
As for ACCATGCT, the figure is -0.182 E-score; as for GATAATTA, 0.223 E-score.
As for GTAAAATA, the figure is 0.328 E-score; as for CATATAAG, 0.119 E-score; as for GATGAACC, -0.136 E-score.
As for AATAGATC, the binding signal came out at 0.14 E-score.
The value for TCAACGAA was 0.0593 E-score; that for CTATCTAC was 0.433 E-score; that for ATACGTAA was 0.323 E-score.
The value for GGTTGTAC was 0.114 E-score; that for AGTATTTG was 0.31 E-score.
The value for ATCTAGTA was 0.408 E-score.
Regarding TCTTAAGA, the binding signal was 0.00924 E-score.
As for AAAGGTTG, the figure is -0.0391 E-score; as for CAGTGTAA, 0.192 E-score; as for AGATAGAG, 0.026 E-score.
As for GTCAACAA, the figure is 0.0786 E-score; as for CCTTCACA, 0.0629 E-score.
The value for GCTGGAGA was -0.105 E-score; that for CGGCGGTC was -0.184 E-score; that for AGATTTTA was 0.294 E-score.
For AATAATAA, the binding signal amounted to 0.364 E-score.
The value for TCGAAAAA was -0.0412 E-score; that for CAAAGCTC was -0.0842 E-score; that for AAGTACTG was 0.114 E-score.
The value for GGAAACGA was -0.156 E-score; that for TAATATAA was 0.236 E-score.
For the sequence GGCTAGAA, the binding signal was found to be -0.0986 E-score.
The value for AGTAGGAA was 0.231 E-score; that for ATAATCTA was 0.352 E-score.
The value for ATAGTATG was 0.359 E-score.
As for ATGTATAC, the figure is 0.347 E-score; as for AGGTAGAG, 0.122 E-score.
For the sequence GGCTGTAC, the binding signal is -0.102 E-score.
Regarding ACCATAGT, the binding signal amounted to 0.207 E-score.
The value for ATAGAATA was 0.356 E-score; that for ACCTACCT was 0.271 E-score; that for CTATATAC was 0.341 E-score.
As for AGATATCG, the figure is 0.218 E-score.
As for CTCCATTC, the binding signal came out at 0.0472 E-score.
The value for AGTAGATA was 0.442 E-score.
The value for ATACCGAT was 0.342 E-score; that for AGGTGTCA was -0.0859 E-score.
As for GTAATTGA, the figure is 0.246 E-score; as for GGTCTACA, 0.0329 E-score; as for AGCTACCG, 0.309 E-score.
For the sequence ACGCCGAC, the binding signal stood at -0.196 E-score.
The value for AATTGTAG was 0.28 E-score.
As for CTTACTAC, the figure is 0.169 E-score; as for ATATTCTC, 0.277 E-score; as for CTAGTTTA, 0.383 E-score.
Regarding ACTTACCT, the binding signal came out at 0.0398 E-score.
The value for GAACTACA was 0.222 E-score; that for CATGCGGC was -0.125 E-score.
On to TCGTAGAA, for which the binding signal came out at 0.131 E-score.
As for AGAAATTC, the figure is 0.228 E-score.
As for CTTACGTA, the figure is 0.179 E-score.
The value for AGGTTGAC was -0.156 E-score; that for CGGACTCA was -0.0715 E-score.
For ACGAAACA, the binding signal was determined as 0.0691 E-score.
As for GAAACTAA, the figure is 0.244 E-score; as for AGTGTTAG, 0.118 E-score.
As for CACATATG, the figure is 0.266 E-score; as for CTAGTTAC, 0.418 E-score; as for GTTAATAA, 0.303 E-score.
As for CTAGTTCC, the figure is 0.188 E-score; as for ATAATAAC, 0.312 E-score; as for ACTTAACC, 0.121 E-score.
As for GAGCTACA, the binding signal was 0.0398 E-score.
The value for GACTTCTA was 0.0634 E-score.
As for AAATATAG, the figure is 0.317 E-score; as for GGGTAGAA, 0.359 E-score; as for AAATTACC, 0.347 E-score.
As for ATAAAATG, the figure is 0.203 E-score.
Regarding AGAGACAC, the binding signal was 0.0712 E-score.
The value for AAAGACAA was 0.02 E-score; that for CGCGTTAG was 0.07 E-score; that for TGGCGCAA was -0.0245 E-score.
In the case of AGTAAATC, the binding signal came out at 0.262 E-score.
The value for GCCTACTA was 0.0988 E-score; that for AGTAGTGC was 0.0725 E-score; that for GATAGTAA was 0.406 E-score.
ACCCTAAA: the binding signal amounted to 0.024 E-score.
As for CTAGTAGA, the figure is 0.404 E-score; as for CACAAAGC, 0.0266 E-score.
As for CGGTGTTC, the figure is -0.0645 E-score.
The value for GGTGTGTA was 0.271 E-score.
On to ATAAATAG, for which the binding signal was 0.322 E-score.
Consider CTAGGAAG, for which the binding signal is -0.0907 E-score.
On to AATAAATG, for which the binding signal was 0.295 E-score.
The value for CACAAATA was 0.35 E-score; that for CTATTAAA was 0.116 E-score; that for GAATGTAA was 0.21 E-score.
The value for AACGGTGG was 0.0395 E-score; that for GTACCATA was 0.339 E-score.
For the sequence GATTTCGA, the binding signal was 0.183 E-score.
Regarding GGTTAGTA, the binding signal is 0.0365 E-score.
As for ATTCGAAT, the figure is 0.342 E-score.
In the case of CTACATGA, the binding signal amounted to 0.347 E-score.
The value for ACCTACTA was 0.372 E-score; that for AAAGCCTG was -0.18 E-score; that for CACTATAA was 0.303 E-score.
As for AAATAGGC, the figure is 0.00361 E-score; as for ATAAGAGA, -0.0183 E-score; as for TTACTAAA, 0.32 E-score.
As for CGTCTAAA, the figure is -0.027 E-score.
ACCGATAC: the binding signal is 0.117 E-score.
For the sequence CCAAGTGG, the binding signal was -0.0692 E-score.
Regarding GTATAAAC, the binding signal stood at 0.16 E-score.
As for CGTAGAAG, the figure is 0.128 E-score; as for ATATGTTC, 0.184 E-score.
On to GTAACTCA, for which the binding signal was 0.22 E-score.
The value for CTGCAATA was 0.13 E-score; that for ATTAGATC was 0.293 E-score.
In the case of CGTTGAAG, the binding signal is 0.0718 E-score.
